Assay outcomes from PubChem BioAssay.
Rows were chosen to be rich in hits. Some 13% of all compounds tested hit in one or more screens of this group.
CHOP inhibitor: CHOP inhibition in unfolded protein response; CHO-K1 CHOP-promoter luciferase, tunicamycin-induced, 15-18 h; inhibition, % at 10 µM; 220,000 tested, 3.8% active; AID 2732;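 active = compounds that reduced the stress-induced luciferase reporter signal by more than about 70% of percent inhibition, limit read from the data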;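 note: 0% = tunicamycin plus vehicle and 100% = wells without tunicamycin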
RAM network inh: yeast RAM network inhibition | S. cerevisiae dse1pr::URA3 reporter, 5-FOA growth OD615, 2 d; analog-sensitive cbk1-as2 kinase mutant strain | inhibition, % at 50 µM | 190,000 tested, 1.8% active;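 active = inhibition above a set limit, 3 SD over mean compound inhibition, cut at about 8.4% in these data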;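 note: 0% = DMSO-only wells with no growth and 100% = 10 µM 1-NA-PP1 full growth; inhibition rescues growth on 5-FOA so higher OD means more RAM inhibition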
WT yeast gro inh: growth inhibition of WT yeast, mitochondrial fusion screen. mitochondrial fusion phenotypic screen, WT strain. inhibition, % at 10 µM. 190,000 tested, 2.1% active; in the data active = inhibition above about 58%; tested in S. cerevisiae
Lmaj promast: inhibitors of Leishmania major promastigote growth; Leishmania major promastigotes, resazurin fluorescence viability; inhibition, % at 10 µM; 200,000 tested, 9% active; AID 1063; in the data active = inhibition above about 50%;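 note: promastigotes grown with compound for 44 hours at 28 °C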
Starred values were filed as active, the others as inactive.

`COc1cccc2[nH]c3c(N4CCCCC4)ncnc3c12` gave CHOP inhibitor -2, RAM network inh 1, WT yeast gro inh 6 and Lmaj promast 96*.
Screening CC12CC(NC(=O)N1c1cccc(C(=O)Nc3ncn[nH]3)c1)c1ccccc1O2 (stereo unspecified) returned CHOP inhibitor 8, RAM network inh 0, WT yeast gro inh -7 and Lmaj promast 0.
For c1ccc(CN2CCOCC2)cc1 the results were CHOP inhibitor 17, RAM network inh 3, WT yeast gro inh -21 and Lmaj promast -5.
Screening CC(=C1C(=O)c2ccccc2C1=O)N1CCN(Cc2ccccc2)CC1 returned CHOP inhibitor 27, RAM network inh -1, WT yeast gro inh -8 and Lmaj promast -3.
For C/C(=C/CCC(C)[C@H]1CC[C@@]2(C)C3=C(CC[C@]12C)[C@@]1(C)CCC(=O)C(C)(C)[C@@H]1CC3)C(=O)O (stereo partly specified) the results were CHOP inhibitor 74*, RAM network inh 1, WT yeast gro inh 41 and Lmaj promast 9.
CCn1cc(/C=N/NC(=O)c2cc3c(ccc4ccccc43)o2)c2ccccc21 was read as CHOP inhibitor 39, RAM network inh 1, WT yeast gro inh 29 and Lmaj promast 100*.
For Cc1cccc(NC(=O)NNC(=O)c2cc(-c3ccccc3Cl)nc3ccccc23)c1 the results were CHOP inhibitor 0, RAM network inh 4, WT yeast gro inh -20 and Lmaj promast 12.
`COc1cc(C)ccc1OCCOc1c(C)cccc1Cl` gave CHOP inhibitor 71*, RAM network inh 1, WT yeast gro inh 2 and Lmaj promast 2.
`COC(=O)c1cc(=O)n(-c2ccc(F)cc2)c(=Nc2ccc(F)cc2)s1` gave CHOP inhibitor 7, RAM network inh 0, WT yeast gro inh 47 and Lmaj promast 92*.
Screening Cc1cc(C)c2[nH]c(=O)c(C(c3nnnn3Cc3ccc4c(c3)OCO4)N3CCC(C)CC3)cc2c1 (stereo unspecified) returned CHOP inhibitor 34, RAM network inh 0, WT yeast gro inh -3 and Lmaj promast 76*.
CCN(CCO)Cc1csc2ccc(Br)cc12 was read as CHOP inhibitor -13, RAM network inh 1, WT yeast gro inh -19 and Lmaj promast 99*.
COc1cccc(Cn2cc(C(=O)NCCN(C)C)nn2)c1 was read as CHOP inhibitor 10, RAM network inh 0, WT yeast gro inh 0 and Lmaj promast -3.
For Cc1ccc(-n2c(C)nn(Cc3ccc([N+](=O)[O-])cc3)c2=O)cc1 the results were CHOP inhibitor 14, RAM network inh 5, WT yeast gro inh -14 and Lmaj promast -8.
For O=C(CCCCCN1C(=O)c2cccc3cccc(c23)C1=O)NCCO the results were CHOP inhibitor -7, RAM network inh 0, WT yeast gro inh -2 and Lmaj promast 1.
`COc1ccc(-c2noc(-c3ccccc3C(=O)Nc3cccnc3)n2)cc1OC` gave CHOP inhibitor -7, RAM network inh 2, WT yeast gro inh 4 and Lmaj promast 71*.
For Cn1cc(/C=N/Nc2ccccc2)c2ccccc21 the results were CHOP inhibitor -1, RAM network inh 1, WT yeast gro inh -3 and Lmaj promast 63*.
CCOC(=O)C1CCCN(Cc2ccc3c(c2)OCO3)C1 (stereo unspecified) was read as CHOP inhibitor 3, RAM network inh 0, WT yeast gro inh -3 and Lmaj promast 92*.
`Cc1ccc2cc(/C=N/Nc3nc4ccccc4[nH]3)c(Cl)nc2c1` gave CHOP inhibitor 17, RAM network inh 2, WT yeast gro inh 59* and Lmaj promast 12.
Screening N/C(=N/OC(=O)c1ccc(Cl)cc1)c1ncc([N+](=O)[O-])s1 returned CHOP inhibitor 7.
Screening COc1ccc(CCCC(=O)N/N=C/c2cccc(OC)c2O)cc1C returned CHOP inhibitor 45, RAM network inh 4, WT yeast gro inh -9 and Lmaj promast 98*.
COCCN(CCOC)S(=O)(=O)c1ccc(C(=O)Nc2nc(-c3ccncc3)cs2)cc1 was read as CHOP inhibitor 34, RAM network inh 0, WT yeast gro inh 4 and Lmaj promast 85*.
Screening CCn1c(C)nc2cc(C(=O)NNC(=O)c3ccc(Cl)nc3)ccc21 returned CHOP inhibitor -9, RAM network inh 1, WT yeast gro inh -37 and Lmaj promast -5.
Screening COc1ccc(Cl)c(Cn2c(NCCCN(C)C)nc3c2c(=O)n(C)c(=O)n3C)c1 returned CHOP inhibitor -1, RAM network inh -1, WT yeast gro inh -7 and Lmaj promast 100*.
Cc1cc(C)cc(-c2nc(-c3ccncc3)no2)c1 was read as CHOP inhibitor 84*, RAM network inh 2, WT yeast gro inh 6 and Lmaj promast -3.
COc1ccc(-c2noc(CCC(=O)NCCCN3CCC(Cc4ccccc4)CC3)n2)cc1 was read as CHOP inhibitor 40, RAM network inh 0, WT yeast gro inh 16 and Lmaj promast 100*.
`c1ccc(COc2ccc(CNCc3cccs3)cc2)cc1` gave CHOP inhibitor 29, RAM network inh 0, WT yeast gro inh 34 and Lmaj promast 99*.
CN1c2ccccc2N(C)C1(C)c1ccccc1 was read as CHOP inhibitor 17, RAM network inh 4, WT yeast gro inh 17 and Lmaj promast 28.
For CN(C)S(=O)(=O)c1cc(NC(=O)COC(=O)CCSc2ccc(Cl)cc2)ccc1Cl the results were CHOP inhibitor -3, RAM network inh 6, WT yeast gro inh -1 and Lmaj promast -3.
C/C(O)=C\c1nc2ccccc2oc1=O was read as CHOP inhibitor 30, RAM network inh 0, WT yeast gro inh 34 and Lmaj promast 65*.
For CCOC(=O)c1cc(-c2ccc(OC)cc2)nn1-c1ccc(C(=O)O)cc1 the results were CHOP inhibitor -15, RAM network inh 6, WT yeast gro inh -6 and Lmaj promast -2.
`CCCOc1ccc(CCC(=O)N/N=C/c2ccncc2)cc1` gave CHOP inhibitor 7.
Screening NC(=O)COC(=O)c1c2c(nc3ccccc13)CCCC2 returned CHOP inhibitor -2, RAM network inh 1, WT yeast gro inh -12 and Lmaj promast -1.
For O=S(=O)(NC1CCN(Cc2ccccc2)CC1)c1cccc2cccnc12 the results were CHOP inhibitor 9, RAM network inh 1, WT yeast gro inh -5 and Lmaj promast 67*.
For Cc1ccc(-c2csc(NC(=O)c3ccc(-c4ccccc4)cc3)n2)o1 the results were CHOP inhibitor 46, RAM network inh 3, WT yeast gro inh 77* and Lmaj promast 17.
For COc1ccc(/C(N)=N/O)c(OC)c1 the results were CHOP inhibitor 23, RAM network inh 2, WT yeast gro inh 0 and Lmaj promast -5.
